Here are results for 13 molecules from PubChem BioAssay (Tox21).

A short description of assay [1]: qHTS assay to identify small molecule agonists of the RXR signaling pathway - cell viability counter screen (AID 1159529). Also: series mostly up to about 77 µM; nearly all actives have a fitted effect of over 50% in size. The procedure, abridged: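 Luminescence from CellTiter-Glo (30 min, RT) measured viability in the same wells as the beta-lactamase reporter readout. Cells: GeneBLAzer RXR-alpha HEK 293T, 2% charcoal-stripped FBS. Compound exposure 16 hr, 37 C.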

The nature of assay [2]: qHTS assay to identify small molecule antagonists of the retinoid acid receptor (RAR) signaling pathway - cell viability counter screen (AID 1159551). Also: nearly all actives have a fitted effect of over 35% in size. The procedure, abridged: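 Cytotoxicity counter screen in C3RL4 cells: 6 h compound exposure with 1 uM retinol (final), viability from cellular ATP by luminescence.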
Assay [3] is described as follows: qHTS assay to identify small molecule antagonists of the retinoic acid receptor (RAR) signaling pathway (AID 1159552; also: nearly all actives have a fitted effect of over 50% in size). Summed up:
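Luminescence from a RARE luciferase reporter in C3RL4 cells served as read-out. Cells received compounds together with 1 uM final retinol and incubated 6 hr at 37 C before detection reagent was added for 30 min at room temperature.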

Assay [4] is described as follows: qHTS assay to identify small molecule agonists of the retinoic acid receptor (RAR) signaling pathway (AID 1159553). Also: potency is read from the fitted curve at half-maximal effect. Summed up:
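Agonist activity was scored in C3RL4 cells bearing a retinoic acid response element luciferase construct. Cells were treated with compounds for 6 hr at 37 C, and luciferase signal was measured as luminescence.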

Assay [5] in a line: qHTS assay to identify small molecule antagonists of the estrogen related receptor (ERR) signaling pathway from Tox21 library - cell viability counter screen (AID 1224834). Also: nearly all actives have a fitted effect of over 30% in size. Summed up:
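Cytotoxicity of test substances is gauged in the same ERR cells used for the antagonist screen, after 17.5 h of compound treatment at 37 C, by CellTiter-Fluor fluorescence measured after 30 min.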

In assay [6] the target is Luciferin 4-monooxygenase (Photinus pyralis) (UniProt P08659). The assay is described as follows: qHTS assay to identify small molecule inhibitors of firefly luciferase (AID 1224835). Also: nearly all actives have a fitted effect of over 25% in size. Also: potency is read from the fitted curve at half-maximal effect. The procedure, abridged: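 Biochemical qHTS: compounds run as interplate titrations against purified firefly enzyme, with D-luciferin and ATP each at its KM concentration. Light output recorded by CCD imaging.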

A short description of assay [7]: qHTS assay to identify small molecule agonists of the constitutive androstane receptor (CAR) signaling pathway - cell viability counter screen (AID 1224836). Also: series mostly up to about 92 µM; nearly all actives have a fitted effect of over 45% in size. Summed up:
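Viability read-out: CellTiter-Fluor fluorescence after 23 h compound exposure at 37 C/5% CO2 in double-stable HepG2-CYP2B6-hCAR cells, with PK11195 present at 0.75 uM final; compounds tested in 15-point titration.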

Assay [8] can be described thus: qHTS assay to identify small molecule antagonists of the constitutive androstane receptor (CAR) signaling pathway - cell viability counter screen (AID 1224837). Also: series mostly up to about 92 µM; nearly all actives have a fitted effect of over 45% in size. The procedure, abridged: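 Multiplexed cytotoxicity read-out for the CAR antagonist screen: double-stable HepG2-CYP2B6-hCAR cells co-treated with 50 nM CITCO (final) and compound over 15 concentrations, incubated 23 hr, then assessed by CellTiter-Fluor fluorescence.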

In assay [9] the target is Nuclear receptor subfamily 1 group I member 3 (Homo sapiens) (UniProt Q14994). The assay is described as follows: qHTS assay to identify small molecule antagonists of the constitutive androstane receptor (CAR) signaling pathway (AID 1224838). Also: nearly all actives have a fitted effect of over 40% in size. The procedure, abridged:
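Compounds were titrated across 15 concentrations onto HepG2 cells double-stably expressing hCAR and a CYP2B6-2.2kb reporter, together with 50 nM CITCO (final). After 24 h at 37 C, luciferase activity was measured by luminescence.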

The target is the same in assay [10]. The assay is described as follows: qHTS assay to identify small molecule agonists of the constitutive androstane receptor (CAR) signaling pathway (AID 1224839). Also: nearly all actives have a fitted effect of over 15% in size. Also: potency is read from the fitted curve at half-maximal effect. The procedure, abridged: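 Luminescence read-out (ONE-Glo, 30 min, room temperature) from double-stable HepG2-CYP2B6-hCAR cells exposed 24 h to 15-point compound series in presence of 0.75 uM PK11195 final.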

Assay [11] can be described thus: qHTS assay to identify small molecule antagonists of the estrogen related receptor signaling pathway with the pleiotropic PPARgamma coactivator (PGC) from Tox21 10K library - cell viability counter screen (AID 1224840; active = well fitted cell-killing curve with a large enough effect in the repeat runs, not every such curve was filed as active; also: nearly all actives have a fitted effect of over 40% in size). Summed up: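 Step one, plate 2,000 PGC/ERR cells per well; step two, incubate 6 h at 37 C/5% CO2; step three, pin-transfer compounds; step four, incubate 17.5 h; step five, add CellTiter-Fluor and read fluorescence after 30 min.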

A short description of assay [12]: qHTS assay to identify small molecule antagonists of the estrogen related receptor signaling pathway with the pleiotropic PPARgamma coactivator (PGC) from Tox21 10K library (AID 1224841; call rule not given here; also: series mostly up to about 92 µM; actives are mostly falling curves and most rising ones were filed inactive; nearly all actives have a fitted effect of over 50% in size). Summed up: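 Antagonism in this quantitative HTS is taken from loss of luciferase signal in PGC/ERR cells. Cells (2,000/well) are treated with compounds in DMSO after a 6 h settling period and read by One-Glo luminescence after 18 h.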

Assay [13] can be described thus: qHTS assay to identify small molecule agonists of the estrogen related receptor signaling pathway with the pleiotropic PPARgamma coactivator (PGC) from Tox21 10K library (AID 1224842). Also: potency is read from the fitted curve at half-maximal effect; nearly all actives have a fitted effect of over 15% in size. The procedure, abridged: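 PGC/ERR reporter cell line, 2,000 cells per well, incubated 6 h at 37 C before 23 nL compound in DMSO was added. After 18 h at 37 C, One-Glo luminescence read following 30 min at room temperature.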

Each structure is given as a SMILES string. Results filed as inconclusive are left out. Unmarked numbers belong to inactive results. Active and inactive are the calls of the source. Unless noted, calls follow the shape of the dose curve; as a rule, active = well fitted curve in the direction sought with a large enough effect in the repeat runs; inconclusive = weak or mixed curves; inactive = no such curve, though single readings can be large; an effect the other way counts as inactive or inconclusive.

Chain of Luciferin 4-monooxygenase (Photinus pyralis) (P08659 whole entry, looked up): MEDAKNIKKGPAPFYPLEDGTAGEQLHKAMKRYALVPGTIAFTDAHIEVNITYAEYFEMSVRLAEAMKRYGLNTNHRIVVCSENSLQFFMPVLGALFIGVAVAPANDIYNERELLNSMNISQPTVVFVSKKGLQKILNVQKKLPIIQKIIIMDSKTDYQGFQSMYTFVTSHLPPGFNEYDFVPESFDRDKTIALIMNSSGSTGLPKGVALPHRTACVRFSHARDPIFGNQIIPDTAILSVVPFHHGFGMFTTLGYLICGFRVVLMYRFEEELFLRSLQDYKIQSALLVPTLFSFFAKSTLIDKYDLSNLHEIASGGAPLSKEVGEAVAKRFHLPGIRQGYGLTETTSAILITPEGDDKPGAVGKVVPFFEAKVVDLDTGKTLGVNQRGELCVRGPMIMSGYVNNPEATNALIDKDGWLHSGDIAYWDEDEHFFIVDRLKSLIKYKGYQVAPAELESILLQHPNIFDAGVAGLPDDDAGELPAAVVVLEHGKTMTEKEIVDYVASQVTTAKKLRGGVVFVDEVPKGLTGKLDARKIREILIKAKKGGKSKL
Chain of Nuclear receptor subfamily 1 group I member 3 (Homo sapiens) (Q14994 whole entry, looked up): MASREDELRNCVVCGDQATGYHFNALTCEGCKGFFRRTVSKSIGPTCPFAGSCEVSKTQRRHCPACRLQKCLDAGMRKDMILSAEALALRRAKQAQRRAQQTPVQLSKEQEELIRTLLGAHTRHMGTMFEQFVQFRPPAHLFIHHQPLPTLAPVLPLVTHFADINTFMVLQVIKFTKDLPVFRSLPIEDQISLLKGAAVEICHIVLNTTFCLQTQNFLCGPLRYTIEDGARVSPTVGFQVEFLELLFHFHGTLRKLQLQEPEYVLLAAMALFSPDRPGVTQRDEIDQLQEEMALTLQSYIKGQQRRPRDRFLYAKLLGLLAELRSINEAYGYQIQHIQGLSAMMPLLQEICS

As to `CCOC(OCC)OCC`, the Potency entry in assay [1], in assay [4], in assay [5], in assay [6], in [7] and in [8] was “inactive” throughout. For the same molecule, the Potency result in assay [9], in [10] and in assay [11] was “inactive” in each case. In addition, the outcome in assay [2] and in [3] was inactive.

Turning to `Cc1c(N=C=O)cccc1N=C=O`, the Potency entry in [1], in [4], in [5], in [6], in assay [7] and in assay [8] was “inactive” each time. Further, the Potency result in assay [10] and in assay [11] was “inactive” throughout. Moreover, the molecule was called inactive in assay [2] and in [3].

With `O=C(O)COCC(=O)O`, the Potency entry in assay [1], in assay [4], in assay [5], in assay [6], in assay [7] and in assay [8] was “inactive” in each case. The Potency result in assay [9], in assay [10] and in assay [11] was “inactive” throughout. The call in assay [2] and in [3] was inactive.

Turning to `CCOC(=O)CC(O)(CC(=O)OCC)C(=O)OCC`, the Potency entry in [1], in assay [4], in assay [5], in assay [6], in assay [7] and in assay [8] was “inactive” in each case. The Potency result in assay [9] and in assay [11] was “inactive” each time. Also, the result in assay [2] and in assay [3] was inactive.

As for `CCCCCCCCS`, the Potency result in assay [1], in assay [4], in [5], in assay [6], in assay [7] and in [8] was “inactive” each time. In addition, in assay [11], the Potency result is “inactive”. The result in assay [2] and in [3] was inactive.

In the case of `CCOc1ccccc1O`, the Potency entry in assay [1], in [4], in [5], in [6], in assay [7] and in assay [8] was “inactive” throughout. Also, the Potency entry in [10] and in assay [11] was “inactive” in each case. Further, the outcome in [2] and in [3] was inactive.

Turning to `Clc1ccccc1-c1nc(-c2ccncc2)no1`, the Potency entry in assay [1], in [5], in assay [7], in assay [8] and in assay [11] was “inactive” throughout. The result in assay [2] and in assay [3] was inactive. Moreover, the Potency in assay [4] was 2.11 µM (active); in assay [6], 2.75 µM (active); in assay [10] it was 10.6 µM (active).

Turning to `CC(=O)Nc1ccn(C2COC(COC(=O)c3ccccc3)O2)c(=O)n1` (stereo unspecified), the Potency entry in assay [1], in [4], in [5], in [6], in assay [7] and in assay [8] was “inactive” in each case. Moreover, the Potency result in [10], in assay [11] and in assay [12] was “inactive” throughout. The molecule was called inactive in assay [2] and in assay [3].

In the case of `COC(=O)c1cc(Cl)ccc1[N+](=O)[O-]`, the Potency result in [1], in assay [4], in assay [5], in [6], in assay [7] and in assay [8] was “inactive” each time. The Potency result in assay [10] and in [11] was “inactive” in each case. Further, the result in assay [2] and in assay [3] was inactive.

Take `COc1ccc(/C=C/S(=O)(=O)NC(=O)c2ccc(C)cc2Cl)cc1`: the Potency result in assay [1], in assay [4], in assay [5], in assay [7], in assay [8] and in assay [11] was “inactive” in each case. Further, the outcome in assay [2] and in assay [3] was inactive. Moreover, the Potency in assay [6] was 79.6 µM (active).

On to `CC(=O)c1ccc(Cl)c(Cl)c1Cl`, for which the Potency entry in [1], in assay [4], in assay [5], in [6], in assay [7] and in assay [8] was “inactive” in each case. Moreover, in [10], the Potency result was “inactive”. Further, the call in [2] and in assay [3] was inactive.

`Cc1ccc2c(Cl)cc(Cl)c(O)c2n1`: the Potency result in assay [1], in assay [4], in assay [5], in [6], in assay [7] and in [8] was “inactive” in each case. Moreover, the Potency entry in assay [11] was “inactive”. Further, the molecule was called inactive in assay [2] and in [3].

In the case of `Nc1ccc(C(=O)Oc2ccccc2)c(O)c1`, the Potency entry in [1], in assay [5], in assay [7], in [8], in assay [9] and in [11] was “inactive” throughout. In addition, the Potency entry in assay [12] is “inactive”. The molecule was classed as inactive in assay [2] and in assay [3]. For the same molecule, the Potency was 3.35 µM (active) in [4], 13.8 µM (active) in assay [6] and 13.3 µM (active) in assay [13].
